Among the data in PubChem BioAssay (NCATS) are Potency values, retold here.

Records with an inconclusive call do not appear. The source made the active and inactive calls. Calls come from the whole dose curve; as a rule, active = well fitted inhibition curve with a large enough effect; inconclusive = small, poorly fitted or top-dose-only effect; inactive = flat fitted curve, though single readings scatter.

Common to all, as to experiment: qHTS profiling for inhibitors of Plasmodium falciparum proliferation (AID 504749); note: nearly all actives have a fitted effect of over 60% in size
Holding throughout (settings): P. falciparum in erythrocytes, SYBR Green DNA, 72 h; series mostly up to 28.7 µM
Background: qHTS replaces the single test concentration by a dilution series.

Test [1] concerns CP262. The essentials:
(§1)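 In a 72 h erythrocytic culture (37 C, humidified, 5% CO2) at 2.5% hematocrit and 0.3% starting parasitemia, compounds were tested; SYBR Green I in detergent lysis buffer stained parasite DNA overnight.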

For test [2], the system named is CP266. Put shortly: as §1
The subject of test [3] is CP297. Put shortly:
as §1

Test [4] has as its system CP315. Put shortly: as §1
The subject of test [5] is CP329. The essentials:
as §1

Test [6] has as its system DFO2036. The essentials:
as §1

Test [7] concerns CP256. Put shortly:
as §1

The test system of test [8] is CP260. Put shortly:
as §1

Test [9] concerns CP247. Put shortly: as §1
Test [10] concerns CP250. The essentials:
as §1

Test [11] relates to CP286. Put shortly: as §1
The test system of test [12] is CP269. The essentials: as §1
In test [13] the test system is CP291. Put shortly:
as §1

The test system of test [14] is CP325. Put shortly:
as §1

Test [15] concerns CP335. Put shortly: as §1
Test [16] deals with CP252. Put shortly: as §1
Test [17] concerns CP268. Put shortly: as §1
The test system of test [18] is CP305. Put shortly: as §1
The test system of test [19] is CP238. The essentials: as §1
In test [20] the test system is CP265. Put shortly:
as §1
Potency is the fitted concentration of half-maximal effect.

Consider `CCCOC(C(=O)OC1CCN(C)CC1)(c1ccccc1)c1ccccc1`, for which the Potency result in [1], in [2], in [3], in test [4], in test [5] and in test [6] was “inactive” each time.

For `O=C(CCCN1CCC(O)(c2ccc(Br)cc2)CC1)c1ccc(F)cc1`, the Potency entry in test [7], in test [1], in test [2], in test [3] and in test [6] was “inactive” in each case. Further, in test [8], the Potency is 3.55 µM (active).

As for `Clc1ccc2c(c1)CCc1cccnc1C2=C1CCNCC1`, the Potency result in test [9], in [10], in test [7] and in [6] was “inactive” each time. In test [11], the Potency was 10 µM (active).

`c1ccc(CNCCNCc2ccccc2)cc1`: the Potency entry in test [10], in test [1], in test [4] and in test [5] was “inactive” throughout. Further, the Potency in test [3] is 12 µM (active).

As to `CCCCCCCCCCCCCCNCCO`, the Potency in test [9] is 10 µM (active); in test [8] it was 4.47 µM (active); in test [11], 3.55 µM (active); in test [6] it was 17.8 µM (active). Moreover, the Potency result in test [1], in test [2], in test [12], in test [13], in [4] and in [14] was “inactive” throughout. In addition, the Potency result in [5] and in test [15] was “inactive” throughout.

Consider `COc1cc2c(cc1OC)C(=O)C(CC1CCN(Cc3ccccc3)CC1)C2` (stereo not given), for which the Potency result in [9], in test [16], in test [7], in test [8], in test [1] and in test [2] was “inactive” each time. Also, the Potency result in test [17], in test [12], in test [11], in test [13], in [3] and in test [18] was “inactive” each time. In addition, the Potency result in test [4], in test [14], in test [5], in test [15] and in test [6] was “inactive” throughout.

Take `O=C(Nc1ccc(Oc2ccc(Cl)cc2)c(Cl)c1)c1cc(I)cc(I)c1O`: the Potency result in test [19], in test [7], in test [1], in test [2], in test [17] and in test [12] was “inactive” in each case. For the same compound, the Potency entry in [11], in [13], in [3], in test [18], in test [4] and in [14] was “inactive” each time. Further, the Potency result in test [5], in test [15] and in test [6] was “inactive” each time.

Regarding `CCOC(=O)COc1ccc2c(C)c(CCN(CC)CC)c(=O)oc2c1Cl`, the Potency result in test [9], in test [10], in [8], in [1], in [2] and in test [17] was “inactive” throughout. Further, the Potency result in test [12], in test [11], in [13], in test [3], in [18] and in [4] was “inactive” in each case. The Potency result in test [14], in test [5], in test [15] and in test [6] was “inactive” throughout.

`CCOC(=O)/C=C(C)/C=C/C=C(C)/C=C/c1c(C)cc(OC)c(C)c1C`: the Potency entry in test [1], in test [2], in [17], in test [12], in test [13] and in [3] was “inactive” each time. Besides, the Potency entry in test [18], in [4], in [14] and in [5] was “inactive” throughout.

For the compound `CN(C)CCOc1ccccc1Cc1ccccc1`, the Potency was 7.94 µM (active) in [19]; 2.51 µM (active) in test [8]; 2.24 µM (active) in [20]; 4.26 µM (active) in test [3]; 6.31 µM (active) in [6]. Besides, in [4], the Potency result is “inactive”.

Regarding `CN1CCN(CCCN2c3ccccc3Sc3ccc(S(=O)(=O)N(C)C)cc32)CC1`, the Potency entry in [16], in test [1], in test [2], in [4] and in test [5] was “inactive” in each case. In addition, the Potency in test [20] was 3.55 µM (active).

For `CN=C(NC#N)Nc1ccc(C2=NNC(=O)CC2C)cc1` (stereo not given), the Potency result in [2], in test [17], in [12], in test [13], in test [3] and in test [18] was “inactive” each time. In addition, the Potency entry in test [4], in test [14], in [5] and in [15] was “inactive” in each case.

`CCN(CCCc1ccccc1)CCCc1ccccc1`: the Potency entry in [9], in [10], in [16], in [7], in [8] and in [1] was “inactive” each time. The Potency entry in test [2], in [18], in test [4], in test [5] and in test [6] was “inactive” each time.

In the case of `CCCCc1nc(Cl)c(CO)n1Cc1ccc(-c2ccccc2-c2nn[nH]n2)cc1`, the Potency in test [16] was 10 µM (active). The Potency entry in test [1], in [17] and in test [3] was “inactive” each time.

As for `C=C(CC)C(=O)c1ccc(OCC(=O)O)c(Cl)c1Cl`, the Potency was 10 µM (active) in test [9]; 12.6 µM (active) in test [10]; 12.6 µM (active) in test [16]; 4.47 µM (active) in [7]; 8.91 µM (active) in [8]; 10 µM (active) in test [11]. For the same compound, the Potency result in test [20], in [2], in test [3] and in test [14] was “inactive” throughout.

Consider `CO/N=C1\CN(c2nc3c(cc2F)c(=O)c(C(=O)O)cn3C2CC2)CC1CN` (stereo not given), for which the Potency in [8] was 7.94 µM (active); in test [17] it was 12 µM (active); in test [12], 5.36 µM (active); in test [11], 7.94 µM (active); in test [15] it was 6.75 µM (active). In test [1], the Potency result is “inactive”.
